Experimental data from PubChem BioAssay AID1851 (National Center for Advancing Translational Sciences (NCATS), 2009).
Hit rate of the full screen: of about 16,000 compounds, about 5,100 (32%) were called active. Inconclusive results (about 25%) are left out. Calls follow the shape of the dose curve; as a rule, active = well fitted curve in the direction sought with a large enough effect; inconclusive = small, poorly fitted or top-dose-only effect, or effect the other way; inactive = no such curve, though single readings can be large or run the other way. This is one part of the list.
% is scaled to controls: 0 for no effect and ±100 for the full control effect.

These compounds were tested against Cytochrome P450 3A4 (Homo sapiens) (UniProt P08684) (assay: Cytochrome panel assay with activity outcomes). Settings: recombinant CYP, pro-luciferin dealkylation, luminescence, p450-cyp3a4; series mostly up to 57.1 µM; activity, negative = inhibition: at the top concentration.
Cytochrome P450 3A4 (Homo sapiens), sequence (P08684 whole entry, looked up): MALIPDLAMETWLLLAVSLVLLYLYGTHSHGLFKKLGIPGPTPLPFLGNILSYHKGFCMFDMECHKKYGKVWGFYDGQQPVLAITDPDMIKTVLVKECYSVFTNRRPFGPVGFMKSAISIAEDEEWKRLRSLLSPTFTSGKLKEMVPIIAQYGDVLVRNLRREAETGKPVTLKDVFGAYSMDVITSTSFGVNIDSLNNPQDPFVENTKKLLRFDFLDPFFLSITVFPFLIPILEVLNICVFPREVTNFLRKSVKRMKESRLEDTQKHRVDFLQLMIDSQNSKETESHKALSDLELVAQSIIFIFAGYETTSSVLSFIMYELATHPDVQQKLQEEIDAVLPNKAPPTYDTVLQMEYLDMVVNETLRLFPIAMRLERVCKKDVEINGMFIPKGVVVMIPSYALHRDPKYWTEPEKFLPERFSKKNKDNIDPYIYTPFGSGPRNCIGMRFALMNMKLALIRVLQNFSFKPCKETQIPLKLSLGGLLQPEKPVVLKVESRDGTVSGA
In the case of `NS(=O)(=O)c1ccc(NCc2cnc3ccccc3n2)cc1`, the activity, negative = inhibition was -7.19% [at 11.4 µM] (inactive). For `CC(C)Oc1ccc(/C(O)=C2/C(=O)C(=O)N(Cc3cccnc3)C2c2ccco2)cc1` (centres undefined), the AC50 was 14.1 µM (active). For `Cc1cccc(N2CCN(CC(=O)Nc3ccc(-n4cnnn4)cc3)CC2)c1C`, the “activity, negative = inhibition” value was -1.5% (inactive). In the case of `COc1ccccc1NC(=O)CSc1nc2ccccc2cc1Cc1ccccc1`, the AC50 was 2.82 µM (active). For `C[C@@H]1CCC[C@H](C)N1NC(=O)c1ccc(Cl)c(S(N)(=O)=O)c1`, the activity, negative = inhibition was -15.3% [at 25.6 µM] (inactive). For `CC(C)N1CCN(c2ccc(OC[C@@H]3CO[C@@](Cn4cncn4)(c4ccc(Cl)cc4Cl)O3)cc2)CC1`, the AC50 was 1.58 µM (active). In the case of `NCCCc1ccc2oc3ccccc3c2c1`, the activity, negative = inhibition was 0.505% [at 11.4 µM] (inactive). For `Cc1c(Cl)c(S(N)(=O)=O)cc(S(N)(=O)=O)c1NC(=O)c1ccc(Cl)cc1`, the activity, negative = inhibition was 3.55% [at 11.4 µM] (inactive). `OCCNc1nc(SCc2ccccc2)nc2sc3c(c12)CCC3` was tested, and the activity, negative = inhibition was -25% [at 11.4 µM] (inactive). For `C=CC1=C[C@@H](O)C2OC2C12OCCCO2` (some centres undefined), the activity, negative = inhibition was -4.04% [at 11.4 µM] (inactive). With `COC(=O)CNC(c1ccccc1Cl)c1cc(Br)ccc1NC(=O)CCN1CCOCC1` (centres undefined) the AC50 was 3.55 µM (active). For `C=CCc1cccc(C2Nc3ccccc3C(=O)N2O)c1O` (centres undefined), the AC50 was 20 µM (active). For `N[C@@H](Cc1ccnnc1)C(=O)O`, the activity, negative = inhibition was -3.75% [at 11.4 µM] (inactive). For `COc1ccccc1CNc1ncnc2ccc(-c3cccnc3)cc12`, the AC50 was 2 µM (active). For `COc1cc(C2SCCCCCCCCCCSC(c3ccc(O)c(OC)c3)SCCCCCCCCCCS2)ccc1O` (centres undefined), the activity, negative = inhibition was 12.5% [at 11.4 µM] (inactive). With `Cc1ccccc1NC(=O)c1cnc(Nc2nc3ccccc3s2)nc1C` the AC50 was “inactive”. In the case of `CC1Cc2ccccc2N1C(=O)CSCC(=O)O` (centres undefined), the “activity, negative = inhibition” value was -12.7% (inactive). For `COc1ccc(/C=N/NC(=O)c2ccccc2)cc1CN1CCN(c2ccc(F)cc2)CC1`, the “activity, negative = inhibition” value was -19.8% (inactive). In the case of `O=C(CSc1ccc(Cl)cc1)Nc1ccc(N2CCN(C(=O)c3ccc(Cl)cc3)CC2)cc1`, the AC50 was 0.891 µM (active). `N#Cc1ccc(CN2CCCC3(CCN(S(=O)(=O)c4ccccc4)CC3)C2)cc1` was tested, and the AC50 was 3.16 µM (active). For `Nc1ccc(-c2nc3c(Cl)c(N)ccc3[nH]2)cc1`, the AC50 was 1 µM (active). For `CN1CCCC2(CCN(S(=O)(=O)c3ccccc3)CC2)C1`, the “activity, negative = inhibition” value was -18% (inactive). For `CN(Cc1cnc2nc(N)nc(N)c2n1)c1ccc(C(=O)N[C@@H](CCC(=O)O)C(=O)O)cc1`, the “activity, negative = inhibition” value was -19.3% (inactive). In the case of `CCCCOC(=O)c1ccc(O)cc1`, the activity, negative = inhibition was -25.7% [at 25.6 µM] (inactive). For `CN(C)c1ncc2nc(-c3cccc(C#N)c3)c(=O)n(C[C@H]3CCCO3)c2n1`, the “activity, negative = inhibition” value was -10.8% (inactive). For `N=C(N)SCCSC(=N)N`, the activity, negative = inhibition was -5.54% [at 11.4 µM] (inactive). In the case of `COC(=O)Cn1c(C(=O)N2CCCC2)cc2c1C[C@H]1CN(C(=O)c3ccccc3)[C@@](Cc3ccc(F)cc3)(C(=O)OC)[C@@H]21`, the AC50 was 3.16 µM (active). In the case of `Cc1cc(C)nc(NC(=O)CCCC(=O)O)c1`, the “activity, negative = inhibition” value was 1.45% (inactive). In the case of `O=C(c1cc(C(F)(F)F)cc(C(F)(F)F)c1)N1CCC2(CC1)CN(c1ccccn1)C2`, the “activity, negative = inhibition” value was -15.9% (inactive). In the case of `N#CCSc1ncnc2c1cnn2CCO`, the “activity, negative = inhibition” value was -21.9% (inactive). For `CCC[C@@H]1C[C@@]1(CCC)C(NC(=O)c1cccs1)c1ccc(Cl)cc1` (some centres undefined), the AC50 was 6.31 µM (active). `Cc1cc(NC(=S)Nc2ccccc2)ccc1Br` was tested, and the AC50 was 20 µM (active). In the case of `CCCCSc1nnc(-c2cc3c(C(F)(F)F)nn(C)c3s2)n1C`, the “activity, negative = inhibition” value was -20.2% (inactive). In the case of `c1ccc(CNc2ccnc(-c3ccoc3)n2)cc1`, the AC50 was 10 µM (active). `O=C1Cc2c([nH]c3ccc(Br)cc23)-c2ccccc2N1` was tested, and the AC50 was 12.6 µM (active). `O=C(c1ccncc1)N1CCC[C@@]2(CCN(c3ccccn3)C2)C1` was tested, and the AC50 was 7.94 µM (active). `COc1ccc(C(N)=O)cc1NC(=O)c1cccc(F)c1` was tested, and the “activity, negative = inhibition” value was 7.69% (inactive). `Cc1ccc2[nH]c3c(N4CCc5ccccc5C4)ncnc3c2c1` was tested, and the activity, negative = inhibition was -19.7% [at 2.29 µM] (inactive). With `O=S(=O)(O)[C@@H](CO)c1ccccc1` (tested in a mixture with another compound) the “activity, negative = inhibition” value was -1.16% [at 11.4 µM] (inactive). For `O=S(=O)(O)c1cc(O)c2c(N=Cc3ccccc3O)cc(S(=O)(=O)O)cc2c1`, the activity, negative = inhibition was 0.658% [at 11.4 µM] (inactive). With `Cc1ccc(OCC(O)Cn2c3ccccc3c3ccccc32)cc1` (centres undefined) the AC50 was 17.8 µM (active). In the case of `c1ccc2oc(C3=NCCN3)cc2c1`, the “activity, negative = inhibition” value was -11.9% (inactive). With `N=c1ccn2c(n1)O[C@H]1[C@@H](OP(=O)(O)O)[C@H](CO)O[C@H]12` the activity, negative = inhibition was -6.24% [at 11.4 µM] (inactive). With `Cc1cccc(Cn2cnc3c(NS(C)(=O)=O)c(C)c(C)cc32)c1` the AC50 was 2 µM (active). For `O=c1ccc(NS(=O)(=O)c2ccc(Cl)cc2)cn1Cc1ccc(Cl)c(Cl)c1`, the AC50 was 5.62 µM (active). For `CC(C)c1cccc2cc3c(nc12)-c1cccc(=O)n1C3`, the AC50 was 15.8 µM (active). `CCOC(=O)c1nnn(-c2nonc2N)c1-c1ccc(C)cc1` was tested, and the activity, negative = inhibition was -14.1% [at 2.29 µM] (inactive). `COc1ccccc1NC(=O)C1=C(C)Nc2nc(-c3ccc(N(C)C)cc3)nn2C1c1ccncc1` (centres undefined) was tested, and the AC50 was 1.26 µM (active). In the case of `CC/C(O)=C(\C#N)c1nnc2n1CCCCC2`, the “activity, negative = inhibition” value was 9.11% (inactive). For `O=C(c1cccc(F)c1)N1CCC[C@@]2(CCN(c3ccncc3)C2)C1`, the AC50 was 0.316 µM (active). In the case of `CCN1CCN(CCCNC(=O)c2cc3cc4ccc(OC)cc4nc3o2)CC1`, the “activity, negative = inhibition” value was -17.8% (inactive). With `CCOC(=O)CN(c1ccccn1)S(=O)(=O)c1ccccc1` the “activity, negative = inhibition” value was -29.6% (inactive). For `COc1ccc(Br)cc1C(=O)Nc1ccc(Cc2ccncc2)cc1`, the AC50 was 0.708 µM (active). With `COc1ccc(CNC(=O)/C=C/c2ccc(OCCCF)cc2)cc1` the AC50 was 5.01 µM (active). For `CC(Cc1ccccc1)C(=O)NCc1ccccn1` (centres undefined), the “activity, negative = inhibition” value was -42.9% (inactive). `COc1ccc(O[C@H]2C=C[C@@H](c3ccccc3)O[C@@H]2CO/N=C(\C)CCN2CCc3nc(-c4ccccc4)c(-c4ccccc4)cc3C2)cc1` was tested, and the activity, negative = inhibition was -57.3% [at 11.4 µM] (inactive). With `COc1cccc(Nc2ncc3nc(C)c(=O)n(-c4ccccc4)c3n2)c1` the AC50 was 15.8 µM (active). `OC(CNCc1ccc(F)cc1)(c1ccc(F)cc1)c1ccc(F)cc1` was tested, and the AC50 was 2 µM (active). In the case of `CCCCn1cnc2c(c(CC#N)nn2-c2ccccc2)c1=N`, the activity, negative = inhibition was -13.4% [at 11.4 µM] (inactive). For `CC(C)OP(=O)(OC(C)C)C(NC(=O)c1ccc(Br)cc1)c1ccccc1` (centres undefined), the AC50 was 11.2 µM (active). With `Cc1cc(C)c(-c2noc(C(=O)OC(C)(C)C)c2C(=O)OC(C)(C)C)c(C)c1` the activity, negative = inhibition was -8.97% [at 2.29 µM] (inactive). `O=C(CSCc1cccc(Br)c1)N/N=C/c1ccc2c(c1)OCO2` was tested, and the AC50 was 3.98 µM (active). With `N#C/C(=C\c1ccc(O)c(O)c1)C(=O)NCCc1ccccc1` the AC50 was 3.98 µM (active). With `COc1ccc(CNc2nc3ccccc3n2Cc2ccccc2)cc1OC` the AC50 was 3.98 µM (active). With `COCCn1c(=O)c(CCc2ccccc2)nc2cnc(Oc3ccc(OC)cc3)nc21` the AC50 was 3.16 µM (active). In the case of `CC(=O)NCCNc1cc(-c2ccccc2C(F)(F)F)ncn1`, the “activity, negative = inhibition” value was -6.72% (inactive). With `Cc1cc(C)nc(SCC(=O)Nc2ccccc2[N+](=O)[O-])n1` the “activity, negative = inhibition” value was -9.77% (inactive). For `CN(C)c1ccc(-c2ccc3ncnc(NCc4ccccc4)c3c2)cc1`, the AC50 was 2.51 µM (active). With `COc1ccc([C@H](O)c2ccccn2)cc1` the activity, negative = inhibition was -5.07% [at 11.4 µM] (inactive). In the case of `C[C@@H]1[C@H]2CC[C@@H]3[C@@H]4CC=C5C[C@@H](N(C)C)CC[C@]5(C)[C@@H]4CC[C@@]32CN1C`, the AC50 was “inactive”. In the case of `COc1ccc(CNc2ncncc2-c2ccc3c(c2)OCO3)c(OC)c1`, the AC50 was 0.126 µM (active). With `C[C@H](CO)NC(=O)[C@H](C)[C@@H]1C[C@@]1(C)[C@@H](NC(=O)OCc1ccccc1)c1ccccc1` the AC50 was 5.01 µM (active). In the case of `COc1ccccc1N1CCN(C(=O)/C=C/c2ccc3c(c2)OCO3)CC1`, the AC50 was 3.55 µM (active). `Cc1cccc(CNc2cc(-c3cccc(NS(C)(=O)=O)c3)ncn2)c1` was tested, and the AC50 was 2 µM (active). In the case of `COc1ccc(Oc2c(C=O)c3ccccc3n2C)cc1`, the AC50 was 17.8 µM (active). With `COc1cccc([C@H]2Oc3ccc(OC)cc3/C(=N\OC[C@@H](O)[C@@H]3O[C@@H]4OC(C)(C)O[C@@H]4[C@H]3O)[C@@H]2O)c1` the AC50 was 3.98 µM (active). In the case of `Cc1ccc(C2C(C=Nc3c(C)n(C)n(-c4ccccc4)c3=O)=C(c3ccccc3)Oc3ccccc32)cc1` (centres undefined), the “activity, negative = inhibition” value was -22.8% (inactive). With `CCCOc1ccccc1C1CC(=O)NC(C)=C1C(=O)OCC(C)C` (centres undefined) the AC50 was 28.2 µM (active). In the case of `O=C(c1cnccn1)N1CCC2(CC1)CN(c1ccncc1)C2`, the “activity, negative = inhibition” value was -3.55% (inactive). For `Cc1ccc(-n2nnnc2C(=Cc2ccc(N(C)C)cc2)c2nnnn2-c2ccc(C)cc2)cc1`, the AC50 was 3.16 µM (active). For `O=C(Nc1ccc(S(=O)(=O)N2CCCCC2)cc1)c1ccc(CN2CCc3ccccc3C2)cc1`, the “activity, negative = inhibition” value was 11.8% (inactive). `COc1cccc(-c2ccc3ncnc(NCCNC(C)=O)c3c2)c1` was tested, and the AC50 was 15.8 µM (active). `Cc1nc2c3cnn(-c4ccc(C)c(C)c4)c3ncn2n1` was tested, and the AC50 was 17.8 µM (active). With `CCc1ccc(NC(=S)N2CCN(c3cccc(C(F)(F)F)c3)CC2)cc1` the “activity, negative = inhibition” value was -10.7% (inactive). With `CCN1C(=O)[C@H]2[C@@H]3[C@H](O)C=CC(=O)[C@H]3CC[C@H]2C1=O` the activity, negative = inhibition was -12.1% [at 11.4 µM] (inactive). With `Cc1ccc(C2NC(c3ccc(C)cc3)C(C)C(=NO)C2C)cc1` (centres undefined) the AC50 was 14.1 µM (active). With `Cc1cc(CNC(=O)[C@H]2C[C@@H]2[C@H](NP(=O)(c2ccccc2)c2ccccc2)c2ccccc2)nn1C` the AC50 was 2.51 µM (active). With `COc1ccc(-c2nc3cnc(N4CCOCC4)nc3n(CCC#N)c2=O)cc1` the “activity, negative = inhibition” value was 5.32% (inactive). In the case of `Cc1cc(C)c(O)c(Cc2cccc(Cc3cc(C)cc(C)c3O)c2O)c1`, the activity, negative = inhibition was 6.11% [at 11.4 µM] (inactive). `CC(=O)NNc1nc2ccccc2s1` was tested, and the “activity, negative = inhibition” value was -8.59% (inactive). In the case of `OC[C@@H]1O[C@@H](n2cnc3c(SCc4ccccc4)ncnc32)[C@@H](O)[C@H]1O`, the activity, negative = inhibition was 7.88% [at 11.4 µM] (inactive). In the case of `COc1ccccc1-c1ccc2ncnc(N3CCN(C)CC3)c2c1`, the AC50 was 3.16 µM (active). For `S=c1[nH]nc(C2CCCCC2)n1/N=C/c1cccs1`, the AC50 was 12.6 µM (active). In the case of `CCC/C=C(\CCC)C(NS(=O)(=O)c1ccc(C(F)(F)F)cc1)c1ccccc1` (centres undefined), the AC50 was 10 µM (active).
